Experimental data published in PubChem BioAssay AID2314 (National Center for Advancing Translational Sciences (NCATS), 2010).
About 37,000 (12%) of roughly 300,000 compounds were called active. The sample holds actives, similar compounds and a random draw of the others, so the mix is not that of the screen. No stated cut-off is given here; in the data, active means max response mostly above about 13% (no sharp cut-off); inactive means mostly below about 14%.

Assay: Cycloheximide Counterscreen for Small Molecule Inhibitors of Shiga Toxin; further: read at 38.3 µM for the half of the compounds with a filed dose; 0% is about no effect
Details: cell reporter, cycloheximide protein synthesis inhibition counterscreen; hits give high values

SMILES | max response
Cc1nnc(C)n1/N=C/c1ccc(C(C)C)cc1 | 4.86% (inactive)
O=C(NCCS(=O)(=O)c1ccc(Br)cc1)c1ccccc1Cl | -3.1% (inactive)
Clc1ccc(COn2c(-c3ccc(Cl)cc3Cl)nc3ncccc32)cc1 | -3.82% (inactive)
COc1ccc2c(c1OC)C(=O)OC2c1c(O)nc(SC)n(-c2ccccc2)c1=O (stereo not given) | -1.46% (inactive)
Cc1cc(Nc2ccccc2)nc(N)n1 | 7.42% (inactive)
COc1cc(C(=O)OC2CCOC2=O)c([N+](=O)[O-])cc1OC (stereo not given) | -5.93% (inactive)
COc1ccccc1NC(=O)COc1ccc(C(=O)OCC(=O)N(C(C)C)C(C)C)cc1OC | -3.62% (inactive)
COc1cc(CC(=O)Nc2nc(-c3ccc(F)c(F)c3)cs2)cc(OC)c1OC | -5.65% (inactive)
CCC(=O)N1c2ccc(S(=O)(=O)CCC(=O)N3CCN(c4ccccc4)CC3)cc2CC1C (stereo not given) | -1.91% (inactive)
COc1cccc(COc2ccc(N(C)S(=O)(=O)c3ccccc3)cc2)c1 | -0.489% (inactive)
Cn1c(SCC(=O)C(C)(C)C)nnc1-c1ccccn1 | 18.9% (inactive)
Cc1ccc(N)cc1-n1c(C)ccc1C | 23.9% (active)
COc1ccc(-c2cc(C(=O)N3CCN(Cc4ccc5c(c4)OCO5)CC3)on2)cc1OC | -9.89% (inactive)
COc1ccccc1CNC(=O)C1CCN(S(=O)(=O)c2ccc3c(c2)OCCO3)CC1 | -5.22% (inactive)
CC1CCc2c(nc3ncnn3c2Nc2ccc(OC(F)(F)F)cc2)C1 (stereo not given) | 0.841% (inactive)
COc1ccc(Cl)cc1NC(=O)Cn1nc(-c2ccc(C)cc2)n(C)c1=S | 0.595% (inactive)
CC(=O)c1ccc(N2CCN(S(=O)(=O)c3ccc4c(c3)CC(=O)N4C)CC2)cc1 | 11.5% (inactive)
Cn1c(CC(=O)Nc2ccccc2)nnc1SCC(=O)c1ccccc1 | 3.65% (inactive)
COc1cc(CN2CC(C)CC(C)C2)cc([N+](=O)[O-])c1O (stereo not given) | -0.873% (inactive)
O=[N+]([O-])c1ccc(N2CCN(c3ccc(F)cc3)CC2)cn1 | -1.96% (inactive)
C/C(=C\C(=O)c1cccnc1)Nc1ccc(C)c(C)c1 | 29% (active)
COC(=O)c1scc(C)c1NC(=O)CSc1ccc(Cl)cc1 | -0.926% (inactive)
COc1ccccc1CC(=O)Nc1ccc(F)cc1F | -2.45% (inactive)
N#Cc1ccccc1NC(=O)c1cccc(COc2ccc(Cl)cc2Cl)c1 | 116% (active)
CS(=O)(=O)N(CC(=O)N1CCCCCC1)c1cccc(Cl)c1Cl | -2.66% (inactive)

SMILES | max response
COc1ccc(C)cc1NC(=O)CNCc1cccs1 | 8.07% (inactive)
Cc1cc(C(=O)OCC(=O)Nc2nccs2)c2ccccc2n1 | -4.23% (inactive)
Cc1c([N+](=O)[O-])c(N)nn1C | -1.77% (inactive)
COc1ccc(CCN2C(=O)N(c3ccc(OC)cc3)C(=O)C2CC(=O)Nc2ccc(OC)cc2)cc1 (stereo not given) | 1.2% (inactive)
O=S(=O)(c1ccc(Cl)s1)N1CCC2(CC1)OCCO2 | 2.18% (inactive)
C/C(=N\NS(=O)(=O)c1ccc(Br)cc1)c1cccs1 | -1.14% (inactive)
O=C(Cc1c(F)cccc1Cl)N1CCN(C(=O)c2ccco2)CC1 | -3.56% (inactive)
O=Cc1ccc(Oc2cccc(C(F)(F)F)c2)nc1 | 15% (inactive)
COC(=O)CSc1nnc(-c2cccnc2)o1 | 12.2% (inactive)
COc1ccc(-c2cc(C(=O)NCc3ccco3)no2)cc1OC | 8.2% (inactive)
COc1ccccc1N1CCN(S(=O)(=O)c2ccc3c(c2)NC(=O)CS3)CC1 | 5.75% (inactive)
CCOc1cc(CNn2c(C)nnc2SCC(=O)NC(C)(C)C)ccc1OCC(=O)NC(C)(C)C | -1.88% (inactive)
O=CN1CCN(C(=O)c2ccc(Br)o2)CC1 | 1.29% (inactive)
CCOc1ccc(C2c3[nH]c4ccccc4c3CCN2Cc2cccn2-c2ncccn2)cc1 (stereo not given) | 0.0691% (inactive)
O=C(CSc1nc(C2CC2)nc2ccccc12)Nc1ccc2c(c1)OCCO2 | 1.1% (inactive)
O=C(O)CCCCc1nc2ccccc2s1 | 3.94% (inactive)
Cc1cccc(CSc2ccc(-c3cccs3)nn2)c1 | 35% (active)
Cc1ccccc1N1CCN(CCCN2C(=O)C3CCCCN3C2=O)CC1 (stereo not given) | -0.589% (inactive)
Cc1ccc(/C=N/NC(=O)CSc2nc3ccccc3o2)cc1 | 38.7% (active)
COc1ccc(-n2ncc3c(SCC(=O)NNC(C)=O)ncnc32)cc1 | 26.3% (active)
CC(Sc1nnnn1C1CCCCC1)C(=O)O (stereo not given) | 5.78% (inactive)
COc1ccc(C(CC(=O)Nc2ccc(C)cc2)NC(=O)C(F)(F)F)cc1 (stereo not given) | 12.7% (active)
O=C(Oc1c(-c2ccco2)oc2ccccc2c1=O)c1cccnc1 | 12.7% (active)
O=C1N/C(=C/c2cccs2)C(=O)N1Cc1ccc(F)cc1 | -5.73% (inactive)
CC1(C)Cc2ccccc2-c2[nH]c(=S)[nH]c(=O)c21 | -1.88% (inactive)

SMILES | max response
CCOC(=O)CC1(NC(=O)c2cc(COc3cncc(Cl)c3)on2)CCCCC1 | 11.2% (active)
CCOC(=O)c1ccccc1C(=O)N1CCOCCOCCOCC1 | -3.37% (inactive)
CS(=O)(=O)c1ccc2nc(NC(=O)C3C4C=CC(C4)C3C(=O)O)sc2c1 (stereo not given) | 2.94% (inactive)
CC1CCN(C(=O)Cn2nnnc2CN2CCOCC2)CC1 | -2.13% (inactive)
COc1ccc(C(=O)OCC(=O)Nc2cccc(C(C)=O)c2)cc1OC | 9.48% (inactive)
CCc1cccc(NC(=O)CCCN2C(=O)C(c3ccccc3)Oc3cccnc32)c1 (stereo not given) | 11.2% (inactive)
CCN(CC)CCNCC(=O)Nc1ccc(Oc2ccccc2)cc1 | -2.52% (inactive)
CCOC(=O)/C(=N\Nc1cc(Cl)ccc1Cl)N1CCN(C)CC1 | -1.84% (inactive)
CSc1ccc(/C=C/C(=O)NC23CC4CC(CC(C4)C2)C3)cc1 | 49.9% (active)
O=C1COc2ccc(NC(=O)N3CCN(c4ccc(F)cc4)CC3)cc2N1 | -3.27% (inactive)
Cc1nn2c(NCCN(C)C)c3c(nc2c1-c1ccccc1)CCC3 | -2.49% (inactive)
CCC1=Nc2cc(C(=O)NCCCN3CCOCC3)ccc2Sc2ccc(Br)cc21 | -2.78% (inactive)
O=C(CSc1nnc(CNC(=O)c2ccc(F)cc2)o1)Nc1ccc2c(c1)OCO2 | -1.02% (inactive)
Cc1cccc(NC(=S)NCCc2ccc(Cl)cc2)c1C | 17.3% (active)
CCO[C@H]1OC(C(=O)N2CCCCCCC2)=C[C@@H](c2ccc(C(F)(F)F)cc2)[C@@H]1CCCO | -3.3% (inactive)
Cc1cccc(-c2noc(-c3ccc(F)cc3)n2)c1 | 70.7% (active)
COc1ccc(OCC(=O)Nc2cc(C)c(Cl)cc2OC)c([N+](=O)[O-])c1 | 13.9% (active)
COC(=O)c1cccc(C(=O)N2CCCC(Nc3ccc4c(c3)OCCO4)C2)c1 (stereo not given) | -1.68% (inactive)
CSc1ncccc1C(=O)Nc1ccc(C)cn1 | 9.66% (active)
Cc1[nH]c(=O)c(C(=O)/C=C/c2ccccc2)c2c1CCCC2 | -1.39% (inactive)
CCOC(=O)c1ccc(-n2c(CCC(=O)O)ccc2-c2ccccc2)cc1 | -3.35% (inactive)
COc1ccc(CN(C(=O)CSc2nnc(-c3ccc(OC)c(OC)c3)o2)c2ccc(F)cc2)cc1 | -0.972% (inactive)
O=C(N/N=C/c1ccccn1)c1cccc(NC(=O)c2ccc(Cl)cc2)c1 | 13% (inactive)
OCCN(Cc1ccccc1)Cc1ccc(Cl)cc1 | -2.21% (inactive)
COc1ccc(CNC(=O)C(=O)NCC2OCCN2C(=O)c2ccc(OC)cc2)cc1 (stereo not given) | -1.12% (inactive)

SMILES | max response
Cc1noc(C)c1S(=O)(=O)Nc1ccc(C(=O)N2CCN(c3ccc(F)cc3)CC2)cc1 | 11.8% (inactive)
N#C/C(=C\c1ccccc1C(F)(F)F)C(=O)Nc1ccccc1F | -2.94% (inactive)
CCn1nc(C)c(CNC(=O)C2CCC(=O)N(Cc3cccc(F)c3)C2)c1C (stereo not given) | -0.425% (inactive)
N#CCC(=O)NC1CCC(CC2CCC(NC(=O)CC#N)CC2)CC1 (stereo not given) | -6.39% (inactive)
CC1CC(C)CN(S(=O)(=O)c2cccc3nonc23)C1 (stereo not given) | -1.35% (inactive)
CN(C)/C=C(/C(=O)c1ccccc1Cl)S(C)(=O)=O | -0.829% (inactive)
COCCNC(=O)c1ccc(Cn2c(SCC(=O)NCC3CCCO3)nc3ccc(Br)cc3c2=O)cc1 (stereo not given) | -4.2% (inactive)
Cc1ccccc1C1=NC(C(F)(F)F)(C(F)(F)F)c2c(n(-c3ccc(F)cc3)c(=O)[nH]c2=O)N1 | -1.61% (inactive)
COc1ccc(Cl)cc1NC(=O)C(C)N1CCc2ccccc21 (stereo not given) | -0.595% (inactive)
Cc1cc(C)nc(Nc2cc([N+](=O)[O-])ccc2C)n1 | 7.47% (inactive)
Cc1cccc(-n2c(O)c(C=Nc3ccccc3N)c(=O)[nH]c2=O)c1 | 39.4% (active)
O=C(C1=C(O)C(=O)N(CCOCCO)C1c1ccccn1)c1cccs1 (stereo not given) | 15.5% (active)
CCOC(=O)COn1c(=O)c(-c2ccc(OCC)cc2)[n+]([O-])c2ccccc21 | 21.8% (active)
COc1cc(Cl)ccc1OCc1cc(C(=O)N2CC[C@@H]3CCCC[C@H]3C2)no1 | 38.6% (active)
S=c1[nH]nc(-c2ccco2)n1/N=C/c1ccccc1 | -1.31% (inactive)
Cc1cccc(NC(=S)Nc2ccc(Br)cc2)c1 | 18.4% (inactive)
CCCCOC(=O)Nc1nnc(CC(=O)NCc2ccccc2)s1 | -2.89% (inactive)
Cc1cc(C)cc(C(=O)OCC(=O)NCCNC(=O)COC(=O)c2cc(C)cc(C)c2)c1 | 19% (inactive)
CC(C)(C)OC(=O)N/N=C/c1cn(-c2ccccc2)nc1-c1cccnc1 | 17% (inactive)
CCC1C(=O)NCCN1C(=O)c1ccc2nc(Cc3ccc(OC)cc3)oc2c1 (stereo not given) | 16.3% (inactive)
Cc1nnc(N(Cc2ccco2)C(=O)c2ccno2)s1 | -2.88% (inactive)
COc1ccc(C)cc1NC(=O)CSc1ccc(Cl)cc1 | 2.38% (inactive)
CC(=O)c1sc(N/N=C\c2ccc(C)cc2)nc1C | 48.9% (active)
CN1c2ccc([N+](=O)[O-])cc2C(C)(C)C12C=Cc1cc(C(=O)O)ccc1O2 (stereo not given) | -2.71% (inactive)
c1ccc(C(c2ccccc2)N2CCN(Cc3nnnn3C3CCCCC3)CC2)cc1 | -1.95% (inactive)
